This note sets out measurements from PubChem BioAssay AID2284421 (EPA ToxCast).

Calls of active or inactive are those of the source. Rule for the calls: active = hit-call score of the fitted dose curve at least 0.9, where 1 is the maximum; inactive = score below 0.9.

This experiment deals with Brachyury (BRA) Protein Expression, Deisenroth Lab, TBXT (gene 6862). Put plainly: CCTE_Deisenroth_DEVTOX-GLR_Meso_BRA: CCTE's DevTox GLR-Meso Assay Evaluation of Brachyury (BRA) Protein Expression, Deisenroth Lab. The procedure:
CCTE_Deisenroth_DEVTOX-GLR_Meso assay is a cell-based, multiplex-readout assay that uses RUES2-GLR, a human pluripotent cell line, with measurements taken at 48 hours after chemical dosing in a 384-well microplateCCTE_Deisenroth_DEVTOX-GLR_Meso_BRA is 1 of 4 assay components calculated from the CCTE_Deisenroth_DEVTOX-GLR_Meso assay and it measures an the percentage of cells in an mesoderm state. Using a type of inducible fluorescent protein reporter, gain-of-signal activity can be used to understand changes in gene expression with fluorescent microscopy. The percentage of BRA+ cells are determined by calculating the number of BRA+ cells divided by the cell count. To generalize the intended target to other relatable targets, this assay component is annotated to the transcription factor intended target family, where the subfamily is T-box protein.Data from the assay component CCTE_Deisenroth_DEVTOX-GLR_Meso_BRA was analyzed as 1 assay endpoint. The endpoint is the percent change in BRA+ cell population relative to the 0.2% DMSO control in the CCTE_Deisenroth_DEVTOX-GLR_Meso assay. Furthermore, this assay endpoint can be referred to as a primary readout, because this assay has produced multiple assay endpoints where this one serves as a measure of mesoderm differentiation.
All assay protocols are aligned to the DevTox GLR-Endo assay workflow. Cells are seeded into 384-well microplates for 24 hours prior to initiating differentiation in defined media for a total duration of 48 hours. A total of two chemical exposures are administered in 24-hour intervals during the 48-hour differentiation period. At the assay termination point, cells are fixed and stained with a fluorescent dye demarcating the nucleus. High-content imaging is used to acquire brightfield and fluorescent channel images across 5 fields per well. Cell identification and mean biomarker fluorescence intensities are calculated with image analysis software to determine the total cell counts for viability assessment and the biomarker expression frequency for each lineage-dependent assay. A typical experimental design tests a 10-point concentration series (1 nM - 200 uM) for 28 compounds in single technical replicate. Assay plate controls include non-differentiated pluripotent cells (baseline control), lineage-specific differentiated cells (differentiation control), and DMSO solvent exposed differentiated cells (solvent control). Experiments typically comprise a minimum of four experimental replicates (n=4).
As for `CC/C(=C(/CC)c1ccc(O)cc1)c1ccc(O)cc1`, the AC50 is 19.8 µM (active).

For the molecule `O=C1NC(=O)C(c2ccccc2)(c2ccccc2)N1`, the outcome was inactive.

In the case of `CN(Cc1cnc2nc(N)nc(N)c2n1)c1ccc(C(=O)N[C@@H](CCC(=O)O)C(=O)O)cc1`, the call was inactive.

Turning to `CC1=C(/C=C/C(C)=C/C=C/C(C)=C/C(=O)O)C(C)(C)CCC1`, the molecule was classed as inactive.

`CC(C)(c1ccc(O)cc1)c1ccc(O)cc1`: the result was inactive.

`Nc1nc2ncc(CNc3ccc(C(=O)N[C@@H](CCC(=O)O)C(=O)O)cc3)nc2c(=O)[nH]1`: the molecule was classed as inactive.

For `CC(=O)Nc1ccc(O)cc1`, the molecule was called inactive.

For `CCN(CC)CCNC(=O)c1c(C)[nH]c(/C=C2\C(=O)Nc3ccc(F)cc32)c1C`, the result was inactive.

`O=c1[nH]cc(F)c(=O)[nH]1`: the call was inactive.

On to `O=C1CCC(N2C(=O)c3ccccc3C2=O)C(=O)N1` (stereo unspecified), for which the result was inactive.

For `CCCC(CCC)C(=O)O`, the call was inactive.

On to `Nc1cccc2c1C(=O)N(C1CCC(=O)NC1=O)C2=O` (stereo unspecified), for which the molecule was called inactive.

As for `CC1(C)S[C@@H]2[C@H](NC(=O)Cc3ccccc3)C(=O)N2[C@H]1C(=O)O`, the call was inactive.

As to `CS(=O)(=O)OCCCCOS(C)(=O)=O`, the result was inactive.

Consider `CC1=C(/C=C/C(C)=C/C=C/C(C)=C\C(=O)O)C(C)(C)CCC1`, for which the molecule was called inactive.

Regarding `O=C1NS(=O)(=O)c2ccccc21`, the outcome was inactive.
